Inconclusive results are not listed. Calls of active or inactive are those of the source. Calls follow the shape of the dose curve; as a rule, active = well fitted curve in the direction sought with a large enough effect; inconclusive = small, poorly fitted or top-dose-only effect, or another doubt; inactive = no such curve, though single readings can be large; an effect the other way counts as inactive or inconclusive. Starred links: 1 amine or outer side, 2 acyl side, 3 side chain; linkers in the order of their positions; H or OH if unused. Positions of bridges follow the written chain, without caps; N, C: chain ends. Non-standard residues stand in square brackets, D forms with d. Residues, ends and D or L forms follow the SMILES beside them. Chains are numbered I, II in the order given. *: point of attachment. Actinocin(9to1) = Cc1c2oc3c(C)ccc(C(=O)[*:1])c3nc-2c(C(=O)[*:2])c(N)c1=O; NMeV = CN[CH](C(=O)O)C(C)C; Cbz = O=C(OCc1ccccc1)*; Sar = CNCC(=O)O
Key:
[1] = Quantitative High-Throughput drug screen in 47 multiple myeloma cell lines against the NCATS MIPE library collection: ARD_JJKsccE7 cell viability assay (AID 1918929)
How it was run: (§1)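 We plated 500 myeloma cells per well, pinned in MIPE 4.0 compounds, and incubated for 48 hours at 37C. ATP was then quantified with CellTiter-Glo, with DMSO and media-only wells defining 100% and 0%.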

[2] = Quantitative High-Throughput drug screen in 47 multiple myeloma cell lines against the NCATS MIPE library collection: Karpas620_DSMZ cell viability assay (AID 1918959); also: nearly all actives have a fitted effect of over 30% in size
How it was run: as §1

[3] = Quantitative High-Throughput drug screen in 47 multiple myeloma cell lines against the NCATS MIPE library collection: KMM1_JCRB cell viability assay (AID 1918960); also: nearly all actives have a fitted effect of over 30% in size
How it was run: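 500 cells/well; MIPE 4.0 library pinned in; 48 h, 37 °C, 5% CO2; CellTiter-Glo ATP luminescence. Controls: DMSO = 100% viability, medium only = 0%.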

[4] = Quantitative High-Throughput drug screen in 47 multiple myeloma cell lines against the NCATS MIPE library collection: Karpas417_ECACC cell viability assay (AID 1918961); conditions: Karpas417 myeloma viability, CellTiter-Glo ATP luminescence, 48 h; viability (% of DMSO): at 45.8 µM (top of the series)
How it was run: (§2)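 Viability readout: CellTiter-Glo luminescence following 5 min room-temperature incubation with reagent. Prior exposure: 48 h, 37C, humidified 5% CO2, 500 cells per well.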

[5] = Quantitative High-Throughput drug screen in 47 multiple myeloma cell lines against the NCATS MIPE library collection: KHM11_PLB cell viability assay (AID 1918962); also: nearly all actives have a fitted effect of over 35% in size
How it was run: as §1

[6] = Quantitative High-Throughput drug screen in 47 multiple myeloma cell lines against the NCATS MIPE library collection: JIM3_ECACC cell viability assay (AID 1918963; also: nearly all actives have a fitted effect of over 35% in size)
How it was run: as §1

[7] = Quantitative High-Throughput drug screen in 47 multiple myeloma cell lines against the NCATS MIPE library collection: JIM1_ECACC cell viability assay (AID 1918964)
How it was run: as §1

[8] = Quantitative High-Throughput drug screen in 47 multiple myeloma cell lines against the NCATS MIPE library collection: INA6_PLB cell viability assay (AID 1918965; also: nearly all actives have a fitted effect of over 55% in size)
How it was run: as §2

[9] = Quantitative High-Throughput drug screen in 47 multiple myeloma cell lines against the NCATS MIPE library collection: JJN3_DSMZ cell viability assay (AID 1918966; also: nearly all actives have a fitted effect of over 50% in size)
How it was run: as §1

[10] = Quantitative High-Throughput drug screen in 47 multiple myeloma cell lines against the NCATS MIPE library collection: H1112_PLB cell viability assay (AID 1918967; also: nearly all actives have a fitted effect of over 30% in size)
How it was run: as §1
Potency is read from the fitted curve at half-maximal effect.

SMILES	Potency [1]	Potency [2]	Potency [3]	Potency [4]	Potency [5]	Potency [6]	Potency [7]	Potency [8]	Potency [9]	Potency [10]	viability (% of DMSO) [4]
O=C(C=Cc1ccc(CN(CCO)CCc2c[nH]c3ccccc23)cc1)NO	93.5 nM (active)	148 nM (active)	105 nM (active)	105 nM (active)	209 nM (active)	332 nM (active)	132 nM (active)	29.6 nM (active)	93.5 nM (active)	187 nM (active)	
Cn1cc(C=CC(=O)c2cccc(F)c2)cc1C=CC(=O)NO	16600 nM (active)	13200 nM (active)	16600 nM (active)	13200 nM (active)	inactive			8330 nM (active)			
Oc1ccc(-c2ccc(-c3cc(Nc4cccc(CNC5CC5)c4)n[nH]3)cc2)c(O)c1	1180 nM (active)	1180 nM (active)	743 nM (active)	833 nM (active)	743 nM (active)	1870 nM (active)	264 nM (active)	662 nM (active)	1320 nM (active)	1480 nM (active)	
CNC(=O)c1ccc(Nc2cc(Nc3ccccc3S(=O)(=O)C(C)C)c3cc[nH]c3n2)nc1	1870 nM (active)	1320 nM (active)	1480 nM (active)	118 nM (active)	833 nM (active)	1180 nM (active)	3320 nM (active)	469 nM (active)	16600 nM (active)	4180 nM (active)	
COc1cc(CCc2cc(NC(=O)c3ccc(N4C[C@@H](C)N[C@@H](C)C4)cc3)n[nH]2)cc(OC)c1	16600 nM (active)	20900 nM (active)	18700 nM (active)	2350 nM (active)	9350 nM (active)	14800 nM (active)	2350 nM (active)	9350 nM (active)		11800 nM (active)	
C=CCNc1c(O)cc2c(O)c1C[C@@H](C)C[C@H](OC)[C@@H](O)[C@@H](C)C=C(C)[C@H](OC(N)=O)[C@@H](OC)C=CC=C(C)C(=O)N2	74.3 nM (active)	1180 nM (active)	372 nM (active)	74.3 nM (active)	264 nM (active)	590 nM (active)		187 nM (active)	296 nM (active)	1050 nM (active)	
CCCCCCCCc1ccc(CCC(N)(CO)CO)cc1	14800 nM (active)	8330 nM (active)	6620 nM (active)	6620 nM (active)	8330 nM (active)	13200 nM (active)	5900 nM (active)	8330 nM (active)	18700 nM (active)	18700 nM (active)	
Cc1c2oc3c(C)ccc(C(=O)NC4C(=O)NC(C(C)C)C(=O)N5CCCC5C(=O)N(C)CC(=O)N(C)C(C(C)C)C(=O)OC4C)c3nc-2c(C(=O)NC2C(=O)NC(C(C)C)C(=O)N3CCCC3C(=O)N(C)CC(=O)N(C)C(C(C)C)C(=O)OC2C)c(N)c1=O (stereo not given) (I: TVP[Sar][NMeV] / II: TVP[Sar][NMeV]; ester I:1-I:C, II:1-II:C; linker I:N-II:N via Actinocin(9to1); configuration not given here)	inactive	inactive	inactive	inactive	inactive			inactive	inactive	inactive	
Cn1cc(C2=C(c3c4n(c5ccccc35)CCC(CN)C4)C(=O)NC2=O)c2ccccc21 (stereo not given)	7430 nM (active)	9350 nM (active)	13200 nM (active)	9350 nM (active)	7430 nM (active)	10500 nM (active)	8330 nM (active)	3720 nM (active)	9350 nM (active)	7430 nM (active)	
Cn1cc(CNCC2CCN(c3ncc(C(=O)NO)cn3)CC2)c2ccccc21	52.6 nM (active)	105 nM (active)	41.8 nM (active)	16.6 nM (active)	66.2 nM (active)		74.3 nM (active)	1 nM (active)	29.6 nM (active)	33.2 nM (active)	
CC(=O)NCC(=O)N1[C@H]2CC[C@H]1c1cc(Nc3ncc(C(F)(F)F)c(NC4CCC4)n3)ccc12	1660 nM (active)	1320 nM (active)	3720 nM (active)	118 nM (active)	526 nM (active)		332 nM (active)	935 nM (active)	2640 nM (active)	16600 nM (active)	
C=CC(=O)N1CCc2ccc(-n3c(=O)ccc4cnc5ccc(-c6cnn(C)c6)cc5c43)cc21	833 nM (active)	3720 nM (active)	833 nM (active)	935 nM (active)	526 nM (active)	2960 nM (active)	1870 nM (active)	235 nM (active)	1050 nM (active)	1050 nM (active)	
COc1ccc(Nc2nccc(NCCO)n2)cc1	inactive	inactive	inactive		inactive	inactive	inactive			inactive	
CC(C)C[C@@H](C=O)NC(=O)[C@H](CC(C)C)NC(=O)[C@H](CC(C)C)NC(=O)OCc1ccccc1 (Cbz-Leu-Leu-Leu-aldehyde)	105 nM (active)	148 nM (active)	83.3 nM (active)		187 nM (active)	526 nM (active)	209 nM (active)	148 nM (active)	469 nM (active)	264 nM (active)	
CCOC(=O)[C@@H](N)Cc1ccc(-c2cc(O[C@H](c3ccc(Cl)cc3-n3ccc(C)n3)C(F)(F)F)nc(N)n2)cc1	9350 nM (active)	9350 nM (active)	11800 nM (active)	9350 nM (active)		20900 nM (active)	6620 nM (active)	23500 nM (active)	18700 nM (active)	10500 nM (active)	
C=C[C@@H]1CN2CCC1C[C@H]2[C@H](O)c1ccnc2ccc(OC)cc12 (stereo not given in full)	inactive	inactive	inactive	inactive						inactive	

SMILES	Potency [1]	Potency [2]	Potency [3]	Potency [4]	Potency [5]	Potency [6]	Potency [7]	Potency [8]	Potency [9]	Potency [10]	viability (% of DMSO) [4]
Cn1cnc(=N)c2[nH]cnc21	105 nM (active)	296 nM (active)	132 nM (active)	23.5 nM (active)		1050 nM (active)	93.5 nM (active)	46.9 nM (active)	166 nM (active)	235 nM (active)	
CC(=O)N1CCN(c2ccc(OCc3nn(C)c(C)c3-c3cccc4c(CCCOc5cccc6ccccc56)c(C(=O)O)n(Cc5cccnc5)c34)cc2)CC1	118 nM (active)	1870 nM (active)	1180 nM (active)		2350 nM (active)	3320 nM (active)	469 nM (active)	33.2 nM (active)		132 nM (active)	
CC(C)(N)c1ccc(-c2nc3ccccc3nc2-c2ccccc2)cc1	14800 nM (active)	10500 nM (active)	18700 nM (active)	372 nM (active)		18700 nM (active)		9350 nM (active)	20900 nM (active)	14800 nM (active)	
O=C(O)C=Cc1ccc(Cn2ccnc2)cc1	inactive	inactive	inactive		inactive	inactive	inactive		inactive	inactive	
CC(=O)OCC(=O)[C@@]1(O)CC[C@H]2[C@@H]3CCC4=CC(=O)CC[C@]4(C)[C@@H]3C(=O)C[C@@]21C	inactive	inactive	inactive		inactive	inactive	inactive		inactive	inactive	
CCOC(=O)C=C[C@H](C[C@@H]1CCNC1=O)NC(=O)[C@@H](CC(=O)[C@@H](NC(=O)c1cc(C)on1)C(C)C)Cc1ccc(F)cc1	inactive	inactive	inactive	inactive		inactive			inactive	inactive	
CC(C)(O)Cn1c(NC(=O)c2ccc(-c3cn[nH]c3)s2)nc2cc(CN3CCOCC3)ccc21	469 nM (active)	662 nM (active)	743 nM (active)	118 nM (active)			418 nM (active)	833 nM (active)	1320 nM (active)	2640 nM (active)	
N[C@H]1CN(c2c(F)cc3c(=O)c(C(=O)O)cn(C4C[C@@H]4F)c3c2Cl)CC12CC2 (stereo not given in full)	inactive	inactive	inactive		inactive	inactive	inactive			inactive	
CCCCCCCCCCCCCCCC(=O)OC[C@@H](NC(=O)C(Cl)Cl)[C@H](O)c1ccc([N+](=O)[O-])cc1	inactive	inactive	inactive	inactive		inactive	inactive			inactive	
C=CCNC1=C2C[C@@H](C)C[C@H](OC)[C@@H](O)[C@@H](C)C=C(C)[C@H](OC(N)=O)[C@@H](OC)C=CC=C(C)C(=O)NC(=CC1=O)C2=O	93.5 nM (active)	1870 nM (active)	148 nM (active)		590 nM (active)	2640 nM (active)	662 nM (active)	209 nM (active)	332 nM (active)	14800 nM (active)	
c1cc(CN2CCCNCCNCCCNCC2)ccc1CN1CCCNCCNCCCNCC1	inactive	inactive	inactive			inactive		inactive		inactive	134% (active)
COc1cc(C=CC(=O)CC(=O)C=Cc2ccc(O)c(OC)c2)ccc1O	6050 nM (active)	3400 nM (active)	4810 nM (active)	4810 nM (active)			3400 nM (active)	1520 nM (active)	13600 nM (active)	6790 nM (active)	
C=Cc1c(C)c2cc3nc(cc4[nH]c(cc5nc(cc1[nH]2)C(C)=C5CCC(=O)O)c(CCC(=O)OC)c4C)[C@@]1(C)C3=CC=C(C(=O)OC)[C@H]1C(=O)OC	296 nM (active)	187 nM (active)	187 nM (active)		526 nM (active)	418 nM (active)	148 nM (active)	209 nM (active)	29.6 nM (active)	235 nM (active)	
O=C1NCCc2[nH]c(-c3ccncc3)cc21	4180 nM (active)	2350 nM (active)	1050 nM (active)		2090 nM (active)	7430 nM (active)	662 nM (active)	1320 nM (active)	2090 nM (active)	4180 nM (active)	
CN1CCCN(C(=O)c2cccc(-c3ccc(C=C4C(=O)Nc5ccc(Cl)cc54)o3)c2)CC1	8330 nM (active)	9350 nM (active)	18700 nM (active)	3720 nM (active)		26400 nM (active)		7430 nM (active)	18700 nM (active)	26400 nM (active)	

From PubChem BioAssay (NCATS)
